Shiga inhibitor: inhibitors of Shiga toxin in Vero cells; Vero cells, Shiga toxin protein synthesis inhibition reporter; inhibition, % at 38.7 µM; 9.2% of 290,000 active; in the data active = inhibition mostly above about 28%, no sharp cut-off; inactive = mostly below about 43%
RE007 growth inh: less growth of the S. pombe RE007 Vpr strain; Potency, µM (titrated, usually from 92.2 µM), actives largely listed as inhibitors; S. pombe RE007 Vpr strain, BacTiter-Glo ATP luminescence, 24 h; 0.21% of 360,000 active; active = well fitted falling curve with a large enough effect; inconclusive = small, poorly fitted or top-dose-only effect; inactive = no such curve, though single readings can be large or run the other way; also: nearly all actives have a fitted effect of over 50% in size
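Fission yeast strain RE007, carrying one chromosomally integrated HIV-1 vpr copy, was seeded at OD 0.01 in PMG+AL medium with 23 nL pinned compound. After 24 h at 30 °C and 99% humidity, viability was read by BacTiter-Glo luminescence.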
CHX counter: counter-screen for Shiga toxin inhibitors: cycloheximide protein synthesis inhibition; cell reporter, cycloheximide protein synthesis inhibition counterscreen; max response, %; 12% of 300,000 active; AID 2314; in the data active = max response mostly above about 13%, no sharp cut-off; inactive = mostly below about 14%; also: read at 38.3 µM for the half of the compounds with a filed dose
Giardia FBPA inh: Giardia lamblia aldolase inhibition; purified Giardia FBPA; Potency, µM (doses to about 59.6 µM), actives largely listed as inhibitors; AID 2451; 0.71% of 290,000 active; also: nearly all actives have a fitted effect of over 55% in size
Target sequence (A8B2U2 whole entry, looked up): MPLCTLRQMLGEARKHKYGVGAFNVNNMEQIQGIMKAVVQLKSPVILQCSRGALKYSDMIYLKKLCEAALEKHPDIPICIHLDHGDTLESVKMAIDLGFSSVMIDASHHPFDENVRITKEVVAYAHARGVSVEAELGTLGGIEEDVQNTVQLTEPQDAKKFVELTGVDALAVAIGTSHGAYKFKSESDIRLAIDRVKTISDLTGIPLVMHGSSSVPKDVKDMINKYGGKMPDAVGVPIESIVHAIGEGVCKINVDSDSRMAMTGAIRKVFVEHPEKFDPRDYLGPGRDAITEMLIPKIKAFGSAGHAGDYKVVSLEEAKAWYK
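Giardia FBPA (40 nM reagent) was preincubated 10 min at RT with compound (up to 57.5 uM final), then substrate plus GAPDH/TPI/NAD/arsenate coupling system with diaphorase/resazurin was added; resorufin fluorescence (525/598 nm) was read after 20 min.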
LmPK inh: blocks Leishmania mexicana pyruvate kinase activity. Potency, µM (titrated, usually from 57.5 µM), hits mostly inhibitors. Q27686. AID 1721. purified LmPK, Kinase-Glo ATP luminescence, 1 h. 0.37% of 290,000 active
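Kinase-Glo luminescence read after 1 h RT reaction of 0.1 nM LmPK with 0.5 mM PEP and 0.1 mM ADP. Activity scaled between uninhibited and enzyme-free controls.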
Tb PYK inh: T. brucei pyruvate kinase inhibition. AID 624173. 0.12% of 410,000 active. TbPYK enzyme, Kinase-Glo Plus ATP luminescence, 45 min. Potency, µM (highest dose often 76.8 µM), most hits filed as inhibitors; also: nearly all actives have a fitted effect of over 50% in size
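In this concentration-response screen, enzyme-free wells defined baseline while DMSO plates tracked drift. Each reaction combined TbPYK, substrate, compound and 130 uM ADP for 45 min at room temperature. Kinase-Glo Plus luminescence gave the signal.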
A number is an active result. The entries come from a sample that favours hits as a whole. Unless noted, calls follow the shape of the dose curve; as a rule, active = well fitted curve in the direction sought with a large enough effect; inconclusive = small, poorly fitted or top-dose-only effect, or another doubt; inactive = no such curve, though single readings can be large; an effect the other way counts as inactive or inconclusive.

COc1ccc(OC)c(-n2c(-c3cc(-c4ccco4)[nH]n3)n[nH]c2=S)c1 was read as Shiga inhibitor inactive, RE007 growth inh inactive, CHX counter inactive, Giardia FBPA inh inactive, LmPK inh inactive and Tb PYK inh 3.2µM.
Screening COc1ccc2c(CC(=O)Nc3ncc(C)s3)coc2c1 returned Shiga inhibitor 86, RE007 growth inh inactive, CHX counter 33, Giardia FBPA inh inactive, LmPK inh inactive and Tb PYK inh inactive.
For Cc1ccc2nc(Cl)c(C3CC(c4ccco4)=NN3S(C)(=O)=O)cc2c1 (configuration not stated) the results were Shiga inhibitor inactive, RE007 growth inh inactive, CHX counter inactive, Giardia FBPA inh inactive, LmPK inh inactive and Tb PYK inh inactive.
Screening Nc1ccccc1-n1cccc1 returned Shiga inhibitor inactive, RE007 growth inh inactive, CHX counter 13, Giardia FBPA inh inactive, LmPK inh inactive and Tb PYK inh inactive.
`COc1cccc(CNC(=O)Cn2nc(N3CCN(c4ccccc4OC)CC3)ccc2=O)c1` gave Tb PYK inh inactive.
For COc1ccc(C(=O)Nc2sc(C)c(-c3ccccc3)c2C#N)cc1OC the results were Shiga inhibitor inactive, RE007 growth inh inactive, CHX counter inactive, Giardia FBPA inh inactive, LmPK inh inactive and Tb PYK inh inactive.
`O=C(Nc1ccc(Cc2ccncc2)cc1)c1ccco1` gave Shiga inhibitor 81.4, RE007 growth inh inactive, CHX counter 24.0, Giardia FBPA inh inactive, LmPK inh inactive and Tb PYK inh inactive.
`CC1=NN(C(N)=S)C(=O)C1N=Nc1cccc2ccccc12` (configuration not stated) gave Shiga inhibitor inactive, CHX counter inactive, Giardia FBPA inh inactive and LmPK inh inactive.
For CC(=O)c1ccc(S(=O)(=O)NCCOc2ccccc2)cc1 the results were RE007 growth inh inactive and Tb PYK inh inactive.
For CCN(CC)c1ccc(C(=O)NCc2nc3cccnc3n2Cc2ccc(C)cc2)cc1 the results were Tb PYK inh inactive.
Screening CCc1ccc(C(=O)COC(=O)C(NC(=O)C2CCC(C)CC2)C(C)C)cc1 (configuration not stated) returned Tb PYK inh inactive.
`Cc1ccn2cc(-c3ccc(Br)cc3)nc2c1` gave Shiga inhibitor 22, RE007 growth inh inconclusive, CHX counter 38, Giardia FBPA inh inactive, LmPK inh inconclusive and Tb PYK inh inactive.
c1ccc(N2CCOCCOCCOCCOCC2)cc1 was read as Shiga inhibitor inactive, RE007 growth inh inactive, CHX counter inactive, Giardia FBPA inh inactive, LmPK inh inactive and Tb PYK inh inactive.
`O=C(CSc1nnc(-c2ccncc2)n1Cc1ccco1)c1ccc(Cl)cc1` gave Shiga inhibitor inactive, RE007 growth inh inactive, CHX counter inactive, Giardia FBPA inh inactive, LmPK inh inactive and Tb PYK inh inactive.
For COc1ccc2c(c1)c1c(c(=O)n(-c3ccccc3C)c(=O)n1CC(=O)NCc1ccc(C)cc1)n2C the results were Tb PYK inh inactive.
`CC(=O)Nc1ccc2nc(-c3ccco3)[nH]c2c1` gave Shiga inhibitor 87, RE007 growth inh inactive, CHX counter 35, Giardia FBPA inh inactive, LmPK inh inactive and Tb PYK inh inactive.
`CN1CCN(C(=O)COc2ccc(Oc3ccccc3)cc2)CC1` gave Shiga inhibitor inactive, RE007 growth inh inactive, CHX counter inactive, Giardia FBPA inh inactive, LmPK inh inactive and Tb PYK inh inactive.
COc1ccc(OC)c(NC(=O)c2csnn2)c1 was read as Tb PYK inh inactive.
`S=C(NCCc1ccccc1)Nc1ccc(Br)cc1` gave Shiga inhibitor inactive, RE007 growth inh inactive, CHX counter 53, Giardia FBPA inh inactive, LmPK inh inactive and Tb PYK inh inactive.
Screening O=C(COC(=O)/C=C/c1ccccc1)NC1CCCCC1 returned RE007 growth inh inactive and Tb PYK inh inactive.
Screening O=C(CNCCO)N1N=C(c2cccs2)CC1c1cccs1 (configuration not stated) returned Shiga inhibitor inactive, RE007 growth inh inactive, CHX counter inactive, Giardia FBPA inh inactive, LmPK inh inactive and Tb PYK inh inactive.
For Cc1ccc(C(=O)Nc2ccc(S(=O)(=O)NCc3ccco3)cc2)cc1 the results were Shiga inhibitor 36.5, RE007 growth inh inactive, CHX counter 37.6, Giardia FBPA inh inactive, LmPK inh inactive and Tb PYK inh inactive.
CC(=O)c1ccc(NC(=O)CSc2nnc(-c3ccoc3C)n2Cc2ccccc2)cc1 was read as Shiga inhibitor 31, RE007 growth inh inactive, CHX counter 24, Giardia FBPA inh inactive, LmPK inh inactive and Tb PYK inh inactive.
`O=C(N/N=C\c1cn[nH]c1-c1ccc(Cl)cc1)c1cccs1` gave Shiga inhibitor 81.5, RE007 growth inh inactive, CHX counter 36.1, Giardia FBPA inh inactive, LmPK inh inactive and Tb PYK inh inactive.
Screening O=C(COc1ccc(Cl)cc1)OCc1csc(Nc2ccccc2)n1 returned Shiga inhibitor inactive, RE007 growth inh inactive, CHX counter inactive, Giardia FBPA inh inactive, LmPK inh inactive and Tb PYK inh inactive.
`COc1cccc(NC(=O)CSc2nnc(-c3ccc(C)cc3)o2)c1` gave Shiga inhibitor 45, RE007 growth inh inactive, CHX counter 28, Giardia FBPA inh inactive, LmPK inh inactive and Tb PYK inh inactive.
For Cc1cccc(COc2ccc(/C=N/NC(=O)c3nnn(-c4nonc4N)c3CN3CCCCC3)cc2)c1 the results were Shiga inhibitor inactive, RE007 growth inh inactive, CHX counter inactive, Giardia FBPA inh inconclusive, LmPK inh inactive and Tb PYK inh inactive.
For CCCN(CC(=O)Nc1ccccc1C)C(=O)CC(NC(=O)c1ccccc1)c1ccccc1 (configuration not stated) the results were RE007 growth inh inactive and Tb PYK inh inactive.
CCCCSc1nnc2c(n1)OC(C(=O)c1ccccc1)Nc1ccccc1-2 (configuration not stated) was read as Shiga inhibitor inactive, CHX counter 15, Giardia FBPA inh inactive and LmPK inh inactive.
`Brc1ccc(Oc2ncc(CN3CCN(c4ccccc4)CC3)s2)cc1` gave Shiga inhibitor inactive, RE007 growth inh inconclusive, CHX counter inactive, Giardia FBPA inh inactive, LmPK inh inactive and Tb PYK inh inactive.
Screening O=C(Nc1ccc2nc3n(c(=O)c2c1)CCCCC3)c1ccccn1 returned Shiga inhibitor 59, RE007 growth inh inactive, CHX counter 36, Giardia FBPA inh inactive, LmPK inh inactive and Tb PYK inh inactive.
`c1cncc(Nc2nc(-c3cccnc3)cs2)c1` gave Shiga inhibitor inactive, RE007 growth inh inactive, CHX counter inactive, Giardia FBPA inh inactive, LmPK inh inactive and Tb PYK inh inactive.
Cc1nn(C(=O)c2cccs2)c(N)c1-c1ccccc1 was read as Shiga inhibitor 67.8, RE007 growth inh inactive, CHX counter 34.7, Giardia FBPA inh inactive, LmPK inh inactive and Tb PYK inh inactive.
Cc1cccc(-c2nc(CS(=O)CC(=O)N3CC(C)CC(C)C3)c(C)o2)c1 (configuration not stated) was read as Shiga inhibitor inactive, RE007 growth inh inactive, CHX counter inactive, Giardia FBPA inh inactive, LmPK inh inactive and Tb PYK inh inactive.
For S=C1NC(c2ccccc2)=NCN1c1ccccc1 the results were Shiga inhibitor inactive, RE007 growth inh inactive, CHX counter 30.0, Giardia FBPA inh inactive, LmPK inh inactive and Tb PYK inh inactive.

Source: PubChem
